Data taken from PubChem BioAssay AID606 (Columbia University Molecular Screening Center, 2007).
Among all 52,000 compounds or so, fewer than 10 were called active.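 How the source made its calls: active means IC50 under 40 µM in the dose-response test; inactive means IC50 of 40 µM or more, or never dose-tested.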 Only a sample is shown.

What follows are compounds tested against Tyrosine-protein phosphatase non-receptor type 22 (Homo sapiens) (UniProt Q9Y2R2) (assay: LYP phosphatase inhibitors, primary screen, biochemical, DiFMUP fluorescence, recombinant catalytic domain, 10 µM (AID 606)). Conditions: at 10 µM, active compounds read high.
Chain of Tyrosine-protein phosphatase non-receptor type 22 (Homo sapiens) (Q9Y2R2 whole entry, looked up, the tested form may be a part): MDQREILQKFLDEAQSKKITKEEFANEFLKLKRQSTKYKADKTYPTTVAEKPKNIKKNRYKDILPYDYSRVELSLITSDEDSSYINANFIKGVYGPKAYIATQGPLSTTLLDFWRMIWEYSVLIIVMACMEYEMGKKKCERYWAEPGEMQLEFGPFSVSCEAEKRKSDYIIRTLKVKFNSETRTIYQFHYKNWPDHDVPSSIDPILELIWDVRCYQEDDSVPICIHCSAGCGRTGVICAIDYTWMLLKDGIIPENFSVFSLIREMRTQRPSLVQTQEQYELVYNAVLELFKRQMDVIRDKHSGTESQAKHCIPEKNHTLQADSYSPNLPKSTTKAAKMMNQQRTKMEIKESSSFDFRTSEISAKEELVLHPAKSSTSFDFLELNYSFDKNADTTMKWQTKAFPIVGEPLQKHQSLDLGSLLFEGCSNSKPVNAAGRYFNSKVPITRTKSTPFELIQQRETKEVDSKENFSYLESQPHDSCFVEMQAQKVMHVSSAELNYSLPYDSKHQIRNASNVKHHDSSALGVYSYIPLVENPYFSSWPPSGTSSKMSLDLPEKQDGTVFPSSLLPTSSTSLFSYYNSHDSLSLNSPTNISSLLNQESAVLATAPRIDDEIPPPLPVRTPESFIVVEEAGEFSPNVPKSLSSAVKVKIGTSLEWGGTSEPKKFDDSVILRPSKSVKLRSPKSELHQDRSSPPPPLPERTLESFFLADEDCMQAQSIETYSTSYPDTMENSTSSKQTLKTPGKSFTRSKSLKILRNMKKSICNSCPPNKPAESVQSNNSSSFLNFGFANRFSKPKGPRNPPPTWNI
With `COc1ccccc1-n1c(CNc2c(C)cccc2C)nnc1SCC(=O)N1CCOCC1` the inhibition was 19.1% (inactive).
With `Cc1ccc(-n2c(N)c(C(=O)N3CCOCC3)sc2=S)cc1` the inhibition was 15.3% (inactive).
With `O=C1CC(c2ccc3c(c2)OCO3)Sc2nc3ccccc3n21` (configuration not stated) the inhibition was 11.4% (inactive).
With `CCCCN(CCCC)Cc1ccc(N)cc1` the inhibition was 3.2% (inactive).
In the case of `COc1ccccc1OCc1nc(C#N)c(N2CCC(C(N)=O)CC2)o1`, the inhibition is reported as 6.04% (inactive).
With `COc1nc(Nc2ccc(-c3nc4ccccc4o3)cc2)nc(N2CCOCC2)n1` the inhibition was 9.06% (inactive).
`O=C(C1CCN(S(=O)(=O)c2cccc3cccnc23)CC1)N1CCc2ccccc21` was tested, and the inhibition was 2.25% (inactive).
In the case of `CCCCn1c(SCC(=O)N2CCCCC2)nc2cc(S(N)(=O)=O)ccc21`, the inhibition is reported as 17.2% (inactive).
With `C=CCNc1nc(NCCN2CCOCC2)nc(OC)n1` the inhibition was 7.44% (inactive).
For `COC(=O)c1c(NC(=O)CC2SCC(C(=O)OC)NC2=O)sc2c1CCCC2` (configuration not stated), the inhibition was -6.67% (inactive).
In the case of `Cc1onc(-c2ccccc2)c1C(=O)Nc1nc(-c2ccc(F)c(F)c2)cs1`, the inhibition is reported as 13.4% (inactive).
With `CN(C)S(=O)(=O)N1CCN(CC(O)COc2ccc(C(=O)c3ccccc3)cc2)CC1` (configuration not stated) the inhibition was 10.5% (inactive).
`CCOC(=O)N1CCN(Cc2nc3c(c(=O)n(C)c(=O)n3C)n2Cc2cccc3ccccc23)CC1` was tested, and the inhibition was 7.1% (inactive).
In the case of `Nc1c(S(=O)(=O)c2cccs2)c2nc3ccccc3nc2n1/N=C/c1cccc(O)c1`, the inhibition is reported as 13.6% (inactive).
For `O=C(NCc1ccco1)C1CCCN(S(=O)(=O)c2ccc(-n3cnnn3)cc2)C1` (configuration not stated), the inhibition was 12% (inactive).
In the case of `CC(=O)OCP(C)(=O)COC(C)=O`, the inhibition is reported as 5.43% (inactive).
`CCN(CC)CCOC(=O)c1ccc(N=CC2=C(O)CC(C)(C)CC2=O)cc1` was tested, and the inhibition was 4.23% (inactive).
With `Cc1c(N2C(=O)C(C)SC23C(=O)Nc2ccccc23)c(=O)n(-c2ccccc2)n1C` (configuration not stated) the inhibition was 4.85% (inactive).
`COc1ccc(C)cc1NC(=O)C1CCCN1S(=O)(=O)c1ccc2c(c1)CCC(=O)N2` (configuration not stated) was tested, and the inhibition was 12% (inactive).
`CCN(CC)c1ccc(NC(=O)c2ccco2)c(C)c1` was tested, and the inhibition was 15.3% (inactive).
`CCc1ccc2[nH]c(=O)c(CN(CCN(C)C)C(=O)Nc3ccccc3OC)cc2c1` was tested, and the inhibition was -7.1% (inactive).
`CCOC(=O)C1CCN(C(=O)CN(C)S(=O)(=O)c2cc(C)ccc2OC)CC1` was tested, and the inhibition was -35.9% (inactive).
With `CCC12CC3CC(C1)CC(C(=O)Nc1nn[nH]n1)(C3)C2` the inhibition was 11.3% (inactive).
With `CCN1C(=O)c2cccc3c(S(=O)(=O)Nc4c(C)n(C)n(-c5ccccc5)c4=O)ccc1c23` the inhibition was -6.68% (inactive).
With `COC(=O)C1=C(C)NC(=O)CC1c1cccc(OC)c1OC` (configuration not stated) the inhibition was -0.77% (inactive).
`Cn1c(SCC(=O)Nc2ccc3c(c2)oc2ccccc23)nnc1-c1ccccc1` was tested, and the inhibition was -0.68% (inactive).
For `CCCC(=O)C1=C(c2ccccc2)C(C#N)(C#N)C(C#N)=C1N`, the inhibition was 12% (inactive).
For `Cc1ccc(N(CC(=O)Nc2ccc(S(=O)(=O)N3CCOCC3)cc2)S(C)(=O)=O)cc1C`, the inhibition was 5.91% (inactive).
For `CCOC(=O)CSc1nc2c(c(=O)[nH]c(=O)n2C)n1CCc1ccccc1`, the inhibition was 12% (inactive).
`CC(=O)NC12CC3CC(C1)CC(C(=O)OCC(=O)Nc1ncc(Cl)c(C)c1Cl)(C3)C2` was tested, and the inhibition was 3.56% (inactive).
With `O=C1c2ccccc2S(=O)(=O)N1CC(O)COc1ccc(Cl)cc1` (configuration not stated) the inhibition was 5.66% (inactive).
With `CCCCCC(=O)Nc1ccc(N2CCN(S(C)(=O)=O)CC2)cc1` the inhibition was 8.48% (inactive).
With `CCn1cc(C(=O)NCc2ccco2)c(=O)c2cc(S(=O)(=O)N3CCC(C)CC3)ccc21` the inhibition was 2.74% (inactive).
`COC(=O)CSc1nc2c(c(=O)n(C)c(=O)n2C)n1CCCc1ccccc1` was tested, and the inhibition was 4.4% (inactive).
With `CCN1C(=O)c2cccc3c(S(=O)(=O)NCCCN4CCOCC4)ccc1c23` the inhibition was 8.51% (inactive).
With `Cc1cc(NC(=O)COc2cccc(C)c2C)no1` the inhibition was 11.1% (inactive).
With `Cn1c(SCC(N)=O)nnc1C1CCN(C(=O)NCc2ccccc2)CC1` the inhibition was 11.9% (inactive).
In the case of `CCOC(=O)c1ccc(-c2n[nH]c(=O)c3ccccc23)cc1`, the inhibition is reported as -0.81% (inactive).
In the case of `Cc1ccc2c(c1)N(CC(=O)NCc1cccs1)C(=O)CO2`, the inhibition is reported as 7.47% (inactive).
`O=C(OCN1C(=O)c2ccccc2C1=O)c1cccs1` was tested, and the inhibition was 8.67% (inactive).
`O=C(NCCCc1ccccc1)C1CCN(c2nnc(-n3cccc3)s2)CC1` was tested, and the inhibition was 1.14% (inactive).
With `Cn1c(=O)c2cc(S(=O)(=O)N3CCN(c4cccc(C(F)(F)F)c4)CC3)ccc2n(C)c1=O` the inhibition was 3.54% (inactive).
In the case of `CCn1c(COc2cccc(C)c2)nnc1SCC(=O)Nc1cccc(C(=O)O)c1`, the inhibition is reported as 7.81% (inactive).
With `O=C(CCS(=O)(=O)Cc1ccccc1)N1CCN(Cc2ccccc2)CC1` the inhibition was -7.91% (inactive).
With `Cc1cc(Nc2cccc(Cl)c2)n2ncnc2n1` the inhibition was -9.28% (inactive).
`COc1ccc(C(=O)NC2(C(F)(F)F)N=C3SCCN3C2=O)cc1` (configuration not stated) was tested, and the inhibition was 96.1% (inactive).
In the case of `CCOC(=O)N1CCC(n2c(=S)[nH]c3cc(OC)c(OC)cc3c2=O)CC1`, the inhibition is reported as -14.3% (inactive).
In the case of `COc1cc2c(cc1OC)CN(C(=O)Cc1ccc(OC)c(S(=O)(=O)N3CCOCC3)c1)CC2`, the inhibition is reported as 1.37% (inactive).
With `CCOc1cc(C#N)c(NC(=O)c2ccco2)cc1OCC` the inhibition was 7.92% (inactive).
With `Cn1nc(-c2ccc(C(=O)Nc3cccnc3)cc2)c2ccccc2c1=O` the inhibition was 13.4% (inactive).
`Cc1ccnc(NC(=O)Nc2cccc(F)c2)c1` was tested, and the inhibition was -13.1% (inactive).
With `O=c1c2cc(N3CCOCC3)ccc2[nH]c(=S)n1CCCN1CCCCC1` the inhibition was 7.14% (inactive).
For `COCCn1nnnc1C(c1ccc(OC)cc1OC)N1CCN(c2ccccc2)CC1` (configuration not stated), the inhibition was 7.1% (inactive).
With `COCCN(CCOC)C(=O)c1c[nH]c2ccc(S(=O)(=O)N(C)c3ccc(F)cc3)cc2c1=O` the inhibition was -2.71% (inactive).
For `C/C=C/c1ccc(OCCCCN2C(=O)NC(C)(C)C2=O)c(OC)c1`, the inhibition was 0.22% (inactive).
With `CCOC(=O)c1cc2c(=O)n3cccc(C)c3nc2n(Cc2ccco2)c1=NC(=O)c1cccnc1` the inhibition was 12.3% (inactive).
With `CCC(C)NC(=O)CN(c1ccc(OC)cc1)S(=O)(=O)c1ccc(NC(C)=O)cc1` (configuration not stated) the inhibition was -3.53% (inactive).
